The values below come from PubChem BioAssay AID2242 (National Center for Advancing Translational Sciences (NCATS), 2010).

Screen size: about 200,000 compounds; about 720 (0.36%) were called active. About 8% were inconclusive and are not listed. The call rests on the fitted dose curve; in most records, active means well fitted activation curve with a large enough effect; inconclusive means small, poorly fitted or top-dose-only effect, or effect the other way, or another doubt; inactive means flat fitted curve, though single readings scatter. Some of the results follow.
Potency means the concentration at half of the fitted maximal effect.

This assay deals with Lysosomal alpha-glucosidase (Homo sapiens) (UniProt P10253). Nature of the assay: qHTS Assay for Activators of Human alpha-Glucosidase as a Potential Chaperone Treatment of Pompe Disease. Further: nearly all actives have a fitted effect of over 80% in size. The conditions noted are these: purified enzyme, 4-MU-alpha-glucoside fluorescence, 20 min; series mostly up to 76.9 µM. The text has this: NIH Chemical Genomics Center [NCGC] NIH Molecular Libraries Probe Production centers Network [MLPCN] MLPCN Grant: 1R03MH084841-01 Assay Submitter (PI): Wei Zheng NCGC Assay Overview: Alpha-glucosidase is responsible for hydrolysis of terminal, non-reducing 1,4-linked alpha-D-glucose residues with release of alpha-D-glucose. It is a lysosomal hydrolase that is required for the degradation of a small percentage (1-3%) of cellular glycogen in human. Deficiency of this enzyme results in glycogen-storage disease type II (GSDII), also referred to as Pompe disease, an autosomal recessive disorder. Structurally normal glycogen is accumulated in lysosomes and cytoplasm in affected patients, primarily in muscle tissues. Excessive glycogen storage within lysosomes may interrupt normal functioning of other organelles and leads to cellular injury. In turn, this leads to enlargement and dysfunction of the entire organ involved (eg, cardiomyopathy and muscle weakness). It has reported that the improper folding and trafficking of alpha-glucosidase resulting from the genetic mutations may account for a significant number of Pompe patients. […] We optimized this alpha-glucosidase assay in 1536-well plate format for identifying the novel small molecule inhibitors with the structures other than the sugar analogs in order to develop the new pharmacological chaperones, but are also able to detect potential activators. In conjunction with assays against alpha-galactosidase (AID 1467), fluorogenic false positive compounds can be identified.
NCGC Assay Protocol Summary: This is a fluorogenic enzyme assay with 4-methylumbelliferyl-alpha-D-[…] as the substrate and human alpha-glucosidase as the enzyme preparation. Upon the hydrolysis of this fluorogenic substrate, the resulting product, 1. 4-methyllumbelliferone, can be excited at 365 nm and emits at 440 nm which can be detected by a standard fluorescence plate reader. Data were normalized to the controls for basal activity (without enzyme) and 100% activity (with enzyme). In the AC50 values were determined from concentration-response data modeled with the standard Hill equation. Assay buffer: 50 mM citric acid (titrated with potassium phosphate to pH 5.0), 0.005% Tween-20, pH 5.0. (pH 5.0 is an optimal condition for this enzyme assay) 1536-well assay protocol for the human alpha-glucosidase: (1) Add 2 ul/well of enzyme (4 nM final) (2) Add 23 nL compounds in DMSO solution. The final titration was 0.7 nM to 77 uM. (3) Add 1 ul of substrate (400 uM final) (4) Incubate at room temperature for 20 min. (5) Add 2 ul stop solution (1M NaOH and 1M Glycine mixture, pH 10) (6) Detect the assay plate in a ViewLux plate reader (PerkinElmer) with Ex=365 nm and Em=440nm. Keywords: Alpha-glucosidase, Pompe Disease, pharmacological chaperone, chaperone therapy, high throughput screening, alpha-glucosidase inhibitor, MLSMR, MLSCN, NIH Roadmap, qHTS and NCGC
(qHTS replaces the single test concentration by a dilution series.)
For the compound `c1ccc(CCNc2ccnc3cc4ccccc4cc23)cc1`, the Potency was 22.4 µM (active).

Consider `COc1cc(C(=O)Nc2cc(-c3cn4cccnc4n3)ccc2C)cc(OC)c1OC`, for which the Potency was 35.5 µM (active). For `O=C(Nc1ccc(-c2nc3ccccc3[nH]2)cc1)c1cccc(N2C(=O)CCC2=O)c1`, the Potency is 35.5 µM (active).

As for `O=C1NC(c2ccco2)Nc2sc3c(c21)CCN(Cc1ccccc1)C3` (centres undefined), the Potency is 35.5 µM (active). Regarding `Cc1ccc(-n2c(=O)c(C#N)cc3c(=O)n4ccccc4nc32)cc1`, the Potency was 25.1 µM (active). In the case of `Cc1cc(C(F)(F)F)c(C#N)c(=O)[nH]1`, the Potency was 31.6 µM (active). The figure for `Cc1c(C)c2cc(Cl)c(O)c(CN(C)C)c2oc1=O` is 39.8 µM (active); for `c1ccn2c(c1)nc1c2nc2ccccn21` it is 31.6 µM (active). In the case of `COCCn1c(N)c(C(=O)NCC2CCCO2)c2nc3ccccc3nc21` (centres undefined), the Potency was 35.5 µM (active).

Turning to `O=c1c2ccccc2[nH]c2ccccc12`, the Potency is 39.8 µM (active).

Consider `CN1C(=O)c2ccccc2N(C)C1c1ccccc1Cl` (centres undefined), for which the Potency was 39.8 µM (active). With `COc1ccc2cc3cc(C(=O)NCc4cccnc4)oc3nc2c1` the figure was 31.6 µM (active); with `COCCn1cc(C(=O)N2CCN(C)CC2)c2c3ccccc3n(C)c2c1=O`, 35.5 µM (active).

Regarding `CCCc1cc(NCCCCO)n2c(nc3ccccc32)c1C#N`, the Potency was 35.5 µM (active). With `CCCc1cc(=O)n2c([nH]c3ccccc32)c1C#N` the figure was 39.8 µM (active); with `Nc1c(Cl)cc(Cl)cc1C(=O)OCC(=O)NC1CC1`, 35.5 µM (active).

With `Cc1ccc(-c2nn(-c3ccccc3)cc2/C=C/C(=O)Nc2nccs2)cc1`, the Potency is 35.5 µM (active). On to `CCCCNC(=O)CCC(=O)Nc1ccc2nc(N3CCCCC3)cc(C)c2c1`, for which the Potency is 25.1 µM (active).

Regarding `CCN(c1ccccc1)S(=O)(=O)c1cc(C(=O)Oc2ccc3c(C)cc(=O)oc3c2)ccc1C`, the Potency was 28.2 µM (active). With `c1coc(CNc2nc(N3CCCCC3)nc3ccccc23)c1` the figure was 39.8 µM (active); with `C=CCN(c1ccccc1)S(=O)(=O)c1cccc(C(=O)Oc2ccc3c(C)cc(=O)oc3c2)c1`, 35.5 µM (active); with `Nc1c(C(O)(C(F)(F)F)C(F)(F)F)ccc2ccccc12`, 35.5 µM (active). The figure for `CC(=O)c1ccc(-c2nc3ccccc3n2C)o1` is 31.6 µM (active); for `CCn1c(=N)c(C(=O)NCCCOC)cc2c(=O)n3cccc(C)c3nc21` it is 28.2 µM (active); for `CCSc1ccc(-c2nn(-c3ccccc3)cc2/C=C(/C#N)C(=O)NC)cc1` it is 25.1 µM (active).

Take `CCOC(=O)c1cc2c(=O)n3ccccc3nc2n(CCOC)c1=NC(=O)c1ccncc1`: the Potency was 31.6 µM (active). In the case of `Cc1ccc(-c2cn3cccnc3n2)cc1NC(=O)c1ccc(Br)o1`, the Potency was 35.5 µM (active). For the compound `CCc1cc(=O)n2c([nH]c3ccccc32)c1C#N`, the Potency was 28.2 µM (active).

With `CCOC(=O)c1cc(C(=O)OCC)c2ccccn2c1=O`, the Potency was 35.5 µM (active). With `CSc1nnc(-c2cccn(Cc3cccc(Cl)c3)c2=O)o1` the figure was 28.2 µM (active); with `CCOC(=O)c1cnc2cc3c(cn2c1=O)CCCC3`, 28.2 µM (active); with `CCc1c(C)c2cc(Cl)c(O)c(CN(CC)CC)c2oc1=O`, 35.5 µM (active). As for `CCCCC[n+]1cccc2c3ccccc3ccc21`, the Potency was 35.5 µM (active). Take `Cc1oc2cc(O)ccc2c(=O)c1Oc1ccc2ccccc2c1`: the Potency is 39.8 µM (active).

In the case of `CCN(CC)CCNC(=O)c1ccc2c(=O)n(CCc3ccccc3)c(=O)[nH]c2c1`, the Potency was 35.5 µM (active). With `O=C(NC(=S)N(Cc1ccccc1)Cc1ccccc1)C1CCCCC1` the figure was 39.8 µM (active). Consider `COC(=O)Nc1nnc(/C=C/c2ccccc2)s1`, for which the Potency is 31.6 µM (active). As to `CCCCCOC(=O)c1c(N)n(CCOC)c2nc3ccccc3nc12`, the Potency was 35.5 µM (active). As to `Cc1c2c(n3c(nc4ccccc43)c1C#N)N(CCN1CCOCC1)CC2`, the Potency is 5.62 µM (active).

`O=C(Nc1c2ccccc2nc2ccccc12)C(Cl)(Cl)Cl`: the Potency is 35.5 µM (active). With `O=c1oc2c(CN3CCCCC3)c(O)ccc2c2c1CCCCC2`, the Potency is 35.5 µM (active). As for `Cc1cc(NCCCn2ccnc2)n2c(nc3ccccc32)c1C#N`, the Potency is 35.5 µM (active). With `COc1ccc2cc3cc(C(=O)NCCN4CCN(c5ccccc5F)CC4)oc3nc2c1` the figure was 35.5 µM (active); with `COc1ccc2nc(N3CCOCC3)cc(C)c2c1`, 39.8 µM (active). With `CCCc1cc(=O)oc2c(CN3CCCC3)c(O)c(Cl)cc12` the figure was 35.5 µM (active). With `Cc1c(CCC(=O)O)c(=O)n2c([nH]c3ccccc32)c1C#N` the figure was 35.5 µM (active); with `COCCNc1cc(C)c(C#N)c2nc3ccccc3n12`, 35.5 µM (active); with `CCS(=O)(=O)Nc1ccc(C2=NN(C(C)=O)C(c3cccs3)C2)cc1` (centres undefined), 35.5 µM (active). For `COc1ccc(CCNC(=O)CSc2nc(-c3ccc(OC)c(OC)c3)ccc2C#N)cc1`, the Potency was 28.2 µM (active).
